Experimental data reported in PubChem BioAssay (EPA / NIEHS).
Inconclusive results are not listed. Active and inactive are the calls of the source. How the source made its calls, unless noted: active means hit-call score of the fitted dose curve at least 0.9, where 1 is the maximum; inactive means score below 0.9.

Legend:
[1] = ACEA_ER_80hr: ACEA Biosciences xCELLigence Real-Time Cell Analysis on Estrogen Receptor Agonism for Proliferation (AID 2282667; active means hit-call score of the fitted dose curve at least 0.9, where 1 is the maximum); conditions: T47D proliferation, impedance (xCELLigence), 80 h
Procedure, shortened: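 Cell-growth kinetics were measured by impedance in T47D cells treated continuously with compound (top 100 uM final, 1:4 steps, 8 points). Activity at 80 h was scored as signal gain over the DMSO baseline.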

[2] = molecular target: CCAAT/enhancer-binding protein beta (Homo sapiens) (UniProt P17676); experiment: ATG_C_EBP_CIS: Attagene CIS-FACTORIAL HepG2 Assay for human CCAAT/Enhancer Binding Protein (C/EBP) beta (AID 2282927); conditions: HepG2 Attagene cis-factorial transcription factor reporter; actives raise or lower the signal
Sequence of CCAAT/enhancer-binding protein beta (Homo sapiens) (P17676 whole entry, looked up, the tested form may be a part): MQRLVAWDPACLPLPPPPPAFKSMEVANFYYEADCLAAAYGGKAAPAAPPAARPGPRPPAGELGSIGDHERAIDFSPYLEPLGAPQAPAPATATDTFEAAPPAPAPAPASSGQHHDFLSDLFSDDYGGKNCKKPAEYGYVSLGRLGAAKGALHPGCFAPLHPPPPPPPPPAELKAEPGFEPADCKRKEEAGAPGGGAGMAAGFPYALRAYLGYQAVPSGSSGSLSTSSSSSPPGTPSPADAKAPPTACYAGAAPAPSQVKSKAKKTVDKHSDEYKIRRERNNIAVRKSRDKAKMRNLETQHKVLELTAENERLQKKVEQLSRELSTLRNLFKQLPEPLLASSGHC
Procedure, shortened: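 Chemical-treated HepG2 cells (24 h) bearing cis-regulated reporter constructs were processed for total RNA, then reverse transcription, PCR amplification, fluorescent primer extension and fragment analysis; gain- and loss-of-signal were fitted against DMSO.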

[3] = ATG_CMV_CIS: Attagene CIS-FACTORIAL HepG2 Assay for human CMV (Internal Marker) (AID 2282928); conditions: HepG2 CMV promoter reporter, transcription factor profiling; actives raise or lower the signal;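 further: endpoint acts as a background internal control marker rather than a target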
Procedure, shortened: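 HepG2 cells transiently transfected with multiple cis-regulated reporter units; 24 h compound exposure. Reporter mRNA quantified by RT-PCR, 6-FAM primer-extension labeling, HpaI digestion and capillary electrophoresis; bidirectional fitting against DMSO baseline.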

[4] = ATG_DR4_LXR_CIS: Attagene CIS-FACTORIAL HepG2 Assay for human Liver X Receptor (LXR), DR4 submotif (AID 2282929); conditions: HepG2 Attagene DR4 cis-reporter, mRNA transcription; actives raise or lower the signal
Procedure, shortened: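 HepG2, transient MRTU transfection, cis-element (DR4) promoter; 24 h compound exposure; total RNA → oligo(dT) RT → PCR → 6-FAM primer extension → HpaI cut → CE. Gain/loss vs DMSO, bidirectional fit.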

[5] = molecular target: Aryl hydrocarbon receptor (Homo sapiens) (UniProt P35869); experiment: ATG_Ahr_CIS: Attagene CIS-FACTORIAL HepG2 Assay for human Aryl Hydrocarbon Receptor (Ahr) (AID 2282930); conditions: HepG2 AhR cis-factorial reporter transcription; actives raise or lower the signal
Sequence of Aryl hydrocarbon receptor (Homo sapiens) (P35869 whole entry, looked up): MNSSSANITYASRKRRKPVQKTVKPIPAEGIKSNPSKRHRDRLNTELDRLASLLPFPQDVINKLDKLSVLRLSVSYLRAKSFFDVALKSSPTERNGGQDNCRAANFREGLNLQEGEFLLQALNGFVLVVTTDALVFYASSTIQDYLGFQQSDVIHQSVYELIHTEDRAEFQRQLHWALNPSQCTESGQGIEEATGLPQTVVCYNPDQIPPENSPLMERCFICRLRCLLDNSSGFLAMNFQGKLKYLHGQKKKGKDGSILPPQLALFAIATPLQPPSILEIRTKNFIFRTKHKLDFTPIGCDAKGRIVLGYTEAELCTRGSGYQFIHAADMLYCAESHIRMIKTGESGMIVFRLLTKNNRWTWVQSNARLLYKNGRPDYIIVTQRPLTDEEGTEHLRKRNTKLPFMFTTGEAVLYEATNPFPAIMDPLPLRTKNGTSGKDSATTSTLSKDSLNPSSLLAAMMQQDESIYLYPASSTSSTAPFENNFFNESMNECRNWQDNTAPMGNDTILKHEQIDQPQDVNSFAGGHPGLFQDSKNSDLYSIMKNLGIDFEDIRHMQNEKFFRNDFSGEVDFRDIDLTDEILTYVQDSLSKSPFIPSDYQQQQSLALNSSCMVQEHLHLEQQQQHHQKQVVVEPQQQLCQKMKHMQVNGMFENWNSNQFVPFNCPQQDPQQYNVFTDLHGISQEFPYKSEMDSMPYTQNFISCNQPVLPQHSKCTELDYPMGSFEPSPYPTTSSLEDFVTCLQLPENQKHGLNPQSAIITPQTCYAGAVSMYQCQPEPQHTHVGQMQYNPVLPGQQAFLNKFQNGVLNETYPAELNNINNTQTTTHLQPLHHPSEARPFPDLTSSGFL
Procedure, shortened: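 Following 24 h of chemical dosing, transfected HepG2 liver cells with cis-driven reporter units were lysed for RNA; reporter mRNA was quantified via RT-PCR and capillary electrophoresis, and responses fitted bidirectionally from DMSO.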

[6] = ATG_AP_1_CIS: Attagene CIS-FACTORIAL HepG2 Assay for human Activator Protein 1 (AP-1) (AID 2282931); conditions: HepG2 Attagene cis-factorial AP-1 reporter mRNA; actives raise or lower the signal
Procedure, shortened: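 Transient MRTU transfection of HepG2 → 24 h chemical treatment → RNA isolation, RT-PCR, 6-FAM labelling, HpaI digest → capillary electrophoresis. Fit: bidirectional, DMSO negative control.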

[7] = ATG_AP_2_CIS: Attagene CIS-FACTORIAL HepG2 Assay for human Activator Protein 2 (AP-2) (AID 2282932); conditions: HepG2 AP-2 cis-reporter, Attagene transcription factor profiling; actives raise or lower the signal
Procedure, shortened: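 HepG2 cells were transiently transfected with multiple cis-promoter reporter transcription units and dosed for 24 h. Reporter mRNA was measured by RT-PCR with capillary electrophoresis fluorescence; bidirectional fits relative to DMSO baseline.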

[8] = ATG_BRE_CIS: Attagene CIS-FACTORIAL HepG2 Assay for human Bone Morphogenetic Protein (BMP) Response Element (BRE) (AID 2282933); conditions: HepG2 BMP response element reporter, Attagene transcription factor profiling; actives raise or lower the signal
Procedure, shortened: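 Endogenous transcription factor activity at a BMP response element was monitored in transfected HepG2 cells 24 h after dosing. Fluorescent RT-PCR products were resolved by capillary electrophoresis, and activity was fitted in both directions versus DMSO.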

[9] = molecular target: Retinoic acid receptor alpha (Homo sapiens) (UniProt P10276); experiment: ATG_DR5_RAR_CIS: Attagene CIS-FACTORIAL HepG2 Assay for human Retinoic Acid Receptor Alpha (RARE), DR5 submotif (AID 2282934); conditions: HepG2 Attagene cis-factorial RARE DR5 reporter, mRNA; actives raise or lower the signal
Sequence of Retinoic acid receptor alpha (Homo sapiens) (P10276 whole entry, looked up): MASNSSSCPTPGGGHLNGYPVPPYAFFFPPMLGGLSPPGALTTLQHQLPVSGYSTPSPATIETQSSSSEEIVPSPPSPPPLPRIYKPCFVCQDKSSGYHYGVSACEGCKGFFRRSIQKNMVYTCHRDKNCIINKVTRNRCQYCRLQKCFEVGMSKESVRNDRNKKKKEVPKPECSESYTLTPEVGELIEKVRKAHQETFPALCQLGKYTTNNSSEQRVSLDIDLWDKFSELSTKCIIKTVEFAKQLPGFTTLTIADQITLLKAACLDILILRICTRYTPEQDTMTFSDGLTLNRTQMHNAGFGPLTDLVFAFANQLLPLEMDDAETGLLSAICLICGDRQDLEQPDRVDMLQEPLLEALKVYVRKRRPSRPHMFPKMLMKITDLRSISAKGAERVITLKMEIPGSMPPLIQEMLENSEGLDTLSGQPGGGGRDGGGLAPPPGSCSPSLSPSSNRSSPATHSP
Procedure, shortened: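 Transfected HepG2 reporter cells are exposed to chemicals for 24 h. Then RNA is extracted and the DR5 element reporter transcript is measured by RT-PCR and capillary electrophoresis, with bidirectional curve fitting relative to DMSO.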

[10] = molecular target: Transcription factor E2F1 (Homo sapiens) (UniProt Q01094); experiment: ATG_E2F_CIS: Attagene CIS-FACTORIAL HepG2 Assay for human E2F Transcription Factor 1 (AID 2282935); conditions: HepG2 Attagene cis-reporter, E2F reporter RNA transcripts; actives raise or lower the signal
Sequence of Transcription factor E2F1 (Homo sapiens) (Q01094 whole entry, looked up): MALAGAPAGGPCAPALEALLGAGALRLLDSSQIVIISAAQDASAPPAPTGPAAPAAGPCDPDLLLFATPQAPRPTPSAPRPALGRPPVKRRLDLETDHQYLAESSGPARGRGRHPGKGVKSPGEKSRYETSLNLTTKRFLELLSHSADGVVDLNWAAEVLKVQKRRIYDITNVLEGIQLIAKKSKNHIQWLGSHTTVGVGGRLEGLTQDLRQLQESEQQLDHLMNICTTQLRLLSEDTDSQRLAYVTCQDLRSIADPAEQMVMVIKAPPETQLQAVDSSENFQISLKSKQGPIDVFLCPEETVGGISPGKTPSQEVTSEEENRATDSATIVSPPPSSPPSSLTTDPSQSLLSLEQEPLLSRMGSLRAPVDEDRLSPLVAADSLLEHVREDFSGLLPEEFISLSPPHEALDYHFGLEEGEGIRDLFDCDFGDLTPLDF
Procedure, shortened: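 HepG2 cells transiently transfected with multiplexed cis-element reporter units, dosed for 24 h. Reporter mRNA measured by RT-PCR, 6-FAM primer-extension labeling, HpaI digestion and capillary electrophoresis; bidirectional fit versus DMSO baseline.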

[11] = ATG_E_Box_CIS: Attagene CIS-FACTORIAL HepG2 Assay for human Enhancer Box (E-box) (AID 2282936); conditions: HepG2 E-box cis-reporter transcription, actives raise or lower the signal
Procedure, shortened: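 HepG2 cells transiently transfected with multiplexed cis-element reporter units sensing endogenous transcription factor activity; 24 h compound exposure. Reporter mRNA measured by RT-PCR, 6-FAM primer extension, HpaI digestion and capillary electrophoresis; bidirectional fit versus DMSO.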

[12] = ATG_M_61_CIS: Attagene CIS-FACTORIAL HepG2 Assay for M61 Transcription Factor (Internal Marker) (AID 2282937); conditions: HepG2 Attagene CIS-FACTORIAL M61 internal marker reporter; actives raise or lower the signal
Procedure, shortened: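 Human liver HepG2, transient MRTU transfection (cis promoter elements), 24 h compound. Total RNA → oligo(dT) RT → PCR → FAM label → HpaI → CE. Internal background marker; bidirectional fitting, DMSO = baseline.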

[13] = ATG_EGR_CIS: Attagene CIS-FACTORIAL HepG2 Assay for human Early Growth Response 1 (EGR1) (AID 2282938); conditions: HepG2 Attagene CIS-FACTORIAL EGR reporter mRNA; actives raise or lower the signal
Procedure, shortened: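 Transient transfection of human HepG2 with multiple cis-regulated reporter units, chemical exposure 24 h, total RNA isolated. Reverse transcription, PCR, fluorescent labelling and capillary electrophoresis quantify reporter transcripts; activity fitted bidirectionally against DMSO.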

[14] = ATG_M_19_CIS: Attagene CIS-FACTORIAL HepG2 Assay for M19 Transcription Factor (Internal Marker) (AID 2282939); conditions: HepG2 Attagene CIS-FACTORIAL M19 internal marker reporter; actives raise or lower the signal
Procedure, shortened: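 Background-control endpoint from a multiplexed HepG2 reporter panel. Cells carrying cis-regulated reporter constructs are treated 24 h, then reporter transcripts are amplified, fluorescently labelled and sized by capillary electrophoresis. DMSO defines baseline.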

[15] = ATG_ERE_CIS: Attagene CIS-FACTORIAL HepG2 Assay for Estrogen Response Element (ERE) (AID 2282940); conditions: HepG2 ERE cis-reporter, Attagene RNA transcript; actives raise or lower the signal
Procedure, shortened: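 Cells used were human hepatoma HepG2, transfected with multiple reporter transcription units under cis-regulatory promoters. Reporter mRNA, read 24 h post-dosing via fluorescent RT-PCR products on capillary electrophoresis, was fitted bidirectionally relative to DMSO.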

[16] = ATG_Ets_CIS: Attagene CIS-FACTORIAL HepG2 Assay for human Erythroblast Transformation Specific (ETS) (AID 2282941); conditions: HepG2 ETS cis-reporter transcription, actives raise or lower the signal
Procedure, shortened: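 HepG2 cells transiently transfected with cis-promoter reporter transcription units were dosed for 24 h; reporter mRNA was measured by RT-PCR, 6-FAM primer extension, HpaI digestion and capillary electrophoresis, with bidirectional fitting against DMSO baseline.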

[17] = ATG_FoxO_CIS: Attagene CIS-FACTORIAL HepG2 Assay for human Forkhead box O (FoxO) (AID 2282943); conditions: HepG2 Attagene cis-reporter, FoxO element, mRNA; actives raise or lower the signal
Procedure, shortened: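 24 h chemical exposure, HepG2 with transient cis-MRTU transfection. RNA extraction, oligo(dT) RT, reporter-specific PCR, primer-extension labelling, HpaI digestion, CE fragment analysis; bidirectional fit, DMSO baseline.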

[18] = ATG_GATA_CIS: Attagene CIS-FACTORIAL HepG2 Assay for human GATA Binding Protein (AID 2282944); conditions: HepG2 GATA cis-element reporter, Attagene multiplex mRNA; actives raise or lower the signal
Procedure, shortened: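 Endogenous transcription factor activity was captured through cis-promoter-driven reporters in transfected HepG2 cells. After 24 h exposure, reporter transcripts were quantified by RT-PCR with fluorescent capillary electrophoresis, and responses fitted both directions against DMSO.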

[19] = molecular target: Hepatocyte nuclear factor 3-beta (Homo sapiens) (UniProt Q9Y261); experiment: ATG_FoxA2_CIS: Attagene CIS-FACTORIAL HepG2 Assay for human Forkhead box A2 (FOXA2) (AID 2282942); conditions: HepG2 cis-reporter transcription factor activity, 24 h; actives raise or lower the signal
Sequence of Hepatocyte nuclear factor 3-beta (Homo sapiens) (Q9Y261 whole entry, looked up): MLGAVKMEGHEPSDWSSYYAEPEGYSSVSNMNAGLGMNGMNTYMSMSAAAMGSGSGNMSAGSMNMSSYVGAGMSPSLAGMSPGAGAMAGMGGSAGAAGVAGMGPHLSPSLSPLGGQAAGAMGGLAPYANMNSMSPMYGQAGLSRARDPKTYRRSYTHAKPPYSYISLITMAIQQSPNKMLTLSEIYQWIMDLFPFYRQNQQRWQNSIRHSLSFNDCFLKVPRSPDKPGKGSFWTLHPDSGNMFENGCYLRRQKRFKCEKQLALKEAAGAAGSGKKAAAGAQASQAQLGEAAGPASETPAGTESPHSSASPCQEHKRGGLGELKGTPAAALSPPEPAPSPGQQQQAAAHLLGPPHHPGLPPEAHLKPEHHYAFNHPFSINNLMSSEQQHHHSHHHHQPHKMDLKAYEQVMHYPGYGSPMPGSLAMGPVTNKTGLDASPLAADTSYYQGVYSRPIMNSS
Procedure, shortened: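 Transient MRTU transfection of HepG2 liver cells; 24 h treatment; total RNA → oligo(dT) RT → PCR → FAM primer extension → HpaI cut → CE. Bidirectional fit vs DMSO.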

Measured: AC50

O=C(O)C(F)(F)C(F)(F)C(F)(F)OC(F)(F)F
not listed: [19]
inactive: all other assays above

C[Si](Cl)(Cl)CCC(F)(F)C(F)(F)C(F)(F)C(F)(F)C(F)(F)C(F)(F)F
not listed: [3] | [9]
inactive: all other assays above

CC(C)(C)c1cc(CCC(=O)NCCCCCCNC(=O)CCc2cc(C(C)(C)C)c(O)c(C(C)(C)C)c2)cc(C(C)(C)C)c1O
active: [1] 50 µM
not listed: [4]
inactive: all other assays above
